According to PubChem BioAssay AID1159580 (chemical genetic matrix, 2015):
“And” between values parts separate entries of the source, which are not always exact repeats. Equal entries are not always repeated. The whole screen tested about 5,500 compounds, of which about 2,000 (36%) were called active. About 18% were inconclusive and are not listed. Cut-off read from the data, not from the text of the source: active = normalized growth mostly below about 0.91 (no sharp cut-off); inconclusive = no clear call, values can overlap the other calls; inactive = mostly above about 0.92. The list shows a part of the results.

Assay: chemical genetic growth profiling, strain panel (AID 1159580);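 note: tested at 20 µM; growth read once vehicle control cultures reached saturation at 30 °C; 1 = growth at the plate median or of vehicle wells; lower values mean less growth of the strain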
Details: growth OD

Measured: normalized growth

NCCc1ccc(O)cc1
active: S. cerevisiae deletion strains, locus YNL248C, strain rpa49, stronger effect = lower value 0.856
inactive: S. cerevisiae deletion strains, locus YJR075W, strain HOC1, stronger effect = lower value 1.01 | S. cerevisiae deletion strains, locus YKL009W, strain mrt4, stronger effect = lower value 0.992 | S. cerevisiae deletion strains, locus YKL068W, stronger effect = lower value 0.994 | S. cerevisiae deletion strains, locus YKL085W, strain MDH1 (second series), stronger effect = lower value 0.996 | S. cerevisiae deletion strains, locus YKL085W, strain MDH1, stronger effect = lower value 0.996 | S. cerevisiae deletion strains, locus YKL160W, strain elf1, stronger effect = lower value 1.01 | S. cerevisiae deletion strains, locus YKL190W, strain CNB1, stronger effect = lower value 1.01 | S. cerevisiae deletion strains, locus YKR001C, strain vps1, stronger effect = lower value 0.978 | S. cerevisiae deletion strains, locus YKR026C, strain gcn3, stronger effect = lower value 0.972 | S. cerevisiae deletion strains, locus YKR091W, strain srl3, stronger effect = lower value 0.986 | S. cerevisiae deletion strains, locus YLL001W, strain dnm1, stronger effect = lower value 0.982 | S. cerevisiae deletion strains, locus YLL026W, stronger effect = lower value 0.985 | S. cerevisiae deletion strains, locus YLL041C, strain sdh2, stronger effect = lower value 0.978 | S. cerevisiae deletion strains, locus YLR027C, strain aat2, stronger effect = lower value 0.984 | S. cerevisiae deletion strains, locus YLR039C, strain RIC1, stronger effect = lower value 1.02 | S. cerevisiae deletion strains, locus YLR058C, strain SHM2, stronger effect = lower value 1.01 | S. cerevisiae deletion strains, locus YLR102C, strain apc9, stronger effect = lower value 0.999 | S. cerevisiae deletion strains, locus YLR113W, strain HOG1, stronger effect = lower value 0.973 | S. cerevisiae deletion strains, locus YLR221C, strain rsa3, stronger effect = lower value 0.951 | S. cerevisiae deletion strains, locus YLR258W, strain gsy2, stronger effect = lower value 0.985 | S. cerevisiae deletion strains, locus YLR262C, strain YPT6 (second series), stronger effect = lower value 0.976 | S. cerevisiae deletion strains, locus YLR262C, strain YPT6, stronger effect = lower value 1.02 | S. cerevisiae deletion strains, locus YLR268W, strain sec22, stronger effect = lower value 0.993 | S. cerevisiae deletion strains, locus YLR320W, strain mms22, stronger effect = lower value 0.962 | S. cerevisiae deletion strains, locus YLR330W, strain CHS5, stronger effect = lower value 1.01 | S. cerevisiae deletion strains, locus YLR342W, strain FKS1 (second series), stronger effect = lower value 1 | S. cerevisiae deletion strains, locus YLR342W, strain FKS1, stronger effect = lower value 0.98 | S. cerevisiae deletion strains, locus YLR357W, strain rsc2, stronger effect = lower value 0.956 | S. cerevisiae deletion strains, locus YLR370C, strain arc18, stronger effect = lower value 0.984 | S. cerevisiae deletion strains, locus YLR371W, strain rom2, stronger effect = lower value 0.981 | S. cerevisiae deletion strains, locus YLR384C, strain iki3, stronger effect = lower value 0.958 | S. cerevisiae deletion strains, locus YLR418C, strain cdc73, stronger effect = lower value 1.02 | S. cerevisiae deletion strains, locus YML016C, strain PPZ1, stronger effect = lower value 1 | S. cerevisiae deletion strains, locus YML032C, strain rad52, stronger effect = lower value 1.02 | S. cerevisiae deletion strains, locus YML120C, strain ndi1, stronger effect = lower value 0.994 | S. cerevisiae deletion strains, locus YML124C, strain tub3, stronger effect = lower value 1 | S. cerevisiae deletion strains, locus YMR058W, strain fet3, stronger effect = lower value 0.973 | S. cerevisiae deletion strains, locus YMR078C, strain ctf18, stronger effect = lower value 0.99 | S. cerevisiae deletion strains, locus YMR125W, strain sto1, stronger effect = lower value 0.989 | S. cerevisiae deletion strains, locus YMR129W, stronger effect = lower value 0.973 | S. cerevisiae deletion strains, locus YMR205C, strain PFK2, stronger effect = lower value 1.01 | S. cerevisiae deletion strains, locus YMR223W, strain ubp8, stronger effect = lower value 1.01 | S. cerevisiae deletion strains, locus YMR231W, strain pep5, stronger effect = lower value 0.97 | S. cerevisiae deletion strains, locus YMR263W, strain SAP30, stronger effect = lower value 1.01 and 1 | S. cerevisiae deletion strains, locus YMR307W, strain GAS1, stronger effect = lower value 0.979 and 1.01 | S. cerevisiae deletion strains, locus YNL067W, strain RPL9B, stronger effect = lower value 1.01 | S. cerevisiae deletion strains, locus YNL071W, strain lat1, stronger effect = lower value 0.989 | S. cerevisiae deletion strains, locus YNL153C, strain GIM3, stronger effect = lower value 1.01 and 1.04 | S. cerevisiae deletion strains, locus YNL175C, strain NOP13, stronger effect = lower value 1.03 | S. cerevisiae deletion strains, locus YNL183C, strain NPR1, stronger effect = lower value 0.953 | S. cerevisiae deletion strains, locus YNL197C, strain WHI3, stronger effect = lower value 1 | S. cerevisiae deletion strains, locus YNL209W, strain ssb2, stronger effect = lower value 1 | S. cerevisiae deletion strains, locus YNL224C, strain SQS1, stronger effect = lower value 1 | S. cerevisiae deletion strains, locus YNL233W, strain BNI4, stronger effect = lower value 1 | S. cerevisiae deletion strains, locus YNL250W, strain rad50, stronger effect = lower value 0.995 | S. cerevisiae deletion strains, locus YNL271C, strain bni1, stronger effect = lower value 0.993 | S. cerevisiae deletion strains, locus YNL298W, strain CLA4, stronger effect = lower value 1 | S. cerevisiae deletion strains, locus YNL307C, strain MCK1, stronger effect = lower value 1.02 | S. cerevisiae deletion strains, locus YNL322C, strain KRE1 (second series), stronger effect = lower value 0.992 | S. cerevisiae deletion strains, locus YNL322C, strain KRE1, stronger effect = lower value 1 and 0.993 | S. cerevisiae deletion strains, locus YNR049C, strain mso1, stronger effect = lower value 0.98 | S. cerevisiae deletion strains, locus YNR052C, strain pop2, stronger effect = lower value 0.988 | S. cerevisiae deletion strains, locus YOL012C, strain htz1 0.829 | S. cerevisiae deletion strains, locus YOL147C, strain pex11, stronger effect = lower value 1 | S. cerevisiae deletion strains, locus YOR001W, strain rrp6, stronger effect = lower value 0.927 | S. cerevisiae deletion strains, locus YOR061W, strain CKA2, stronger effect = lower value 1.01 | S. cerevisiae deletion strains, locus YOR069W, strain VPS5, stronger effect = lower value 1 | S. cerevisiae deletion strains, locus YOR070C, strain gyp1, stronger effect = lower value 0.963 | S. cerevisiae deletion strains, locus YOR080W, strain dia2, stronger effect = lower value 0.968 | S. cerevisiae deletion strains, locus YOR083W, strain WHI5 (second series), stronger effect = lower value 1.03 | S. cerevisiae deletion strains, locus YOR083W, strain WHI5, stronger effect = lower value 1.01 | S. cerevisiae deletion strains, locus YOR106W, strain vam3, stronger effect = lower value 1.02 | S. cerevisiae deletion strains, locus YOR136W, strain idh2, stronger effect = lower value 0.996 | S. cerevisiae deletion strains, locus YOR144C, strain elg1, stronger effect = lower value 0.992 | S. cerevisiae deletion strains, locus YOR184W, strain ser1, stronger effect = lower value 1 | S. cerevisiae deletion strains, locus YOR231W, strain MKK1, stronger effect = lower value 0.963 | S. cerevisiae deletion strains, locus YOR265W, strain rbl2, stronger effect = lower value 1 | S. cerevisiae deletion strains, locus YOR270C, strain vph1, stronger effect = lower value 0.964 | S. cerevisiae deletion strains, locus YOR290C, strain snf2, stronger effect = lower value 1 | S. cerevisiae deletion strains, locus YOR316C, strain cot1, stronger effect = lower value 1 | S. cerevisiae deletion strains, locus YPL051W, strain arl3, stronger effect = lower value 0.987 | S. cerevisiae deletion strains, locus YPL055C, strain LGE1, stronger effect = lower value 1.01 | S. cerevisiae deletion strains, locus YPL078C, strain atp4, stronger effect = lower value 0.997 | S. cerevisiae deletion strains, locus YPL106C, strain sse1, stronger effect = lower value 0.987 | S. cerevisiae deletion strains, locus YPL240C, strain hsp82, stronger effect = lower value 0.976 | S. cerevisiae deletion strains, locus YPL241C, strain CIN2, stronger effect = lower value 1.01 and 1 | S. cerevisiae deletion strains, locus YPL256C, strain CLN2, stronger effect = lower value 0.953 | S. cerevisiae deletion strains, locus YPR119W, strain clb2, stronger effect = lower value 0.992 | S. cerevisiae deletion strains, locus YPR141C, strain kar3, stronger effect = lower value 0.996 | S. cerevisiae deletion strains, locus YPR163C, strain tif3, stronger effect = lower value 1.01 | S. cerevisiae deletion strains, locus YPR167C, strain met16, stronger effect = lower value 1.01 | S. cerevisiae deletion strains, strain wtn01, stronger effect = lower value 0.984 | S. cerevisiae strains, strain wild type, stronger effect = lower value 1
